Inconclusive results are not listed. Values without a mark were called inactive. Active and inactive are the calls of the source. Calls follow the shape of the dose curve; as a rule, active = well fitted inhibition curve with a large enough effect in the repeat runs; inconclusive = weak or mixed curves; inactive = no such curve, though single readings can be large or run the other way.
Biological target: Cytochrome P450 2C9 (Homo sapiens) (UniProt P11712)
Assay: Cytochrome P450 Family 2 Subfamily C Member 9 (CYP2C9) small molecule antagonists: luciferase reporter qHTS assay (AID 1671198); also: nearly all actives have a fitted effect of over 50% in size
Conditions: P450-Glo CYP2C9 enzyme assay, luciferin luminescence; series mostly up to 115 µM; activity change, negative = inhibition: at the top concentration
From the text: U.S. Tox21 Program National Center for Advancing Translational Sciences [NCATS] U.S. Environmental Protection Agency [EPA] National Institutes of Environmental Health Sciences [NIEHS] National Toxicology Program [NTP] U.S. Food and Drug Administration [FDA] Tox21 Assay Overview: Cytochrome P450 (CYP) enzymes are membrane-bound hemeproteins that play a key role in metabolism of drugs and xenobiotics. Evaluation of the effect of chemicals on CYP isozymes is useful to minimize the adverse drug reactions and toxicities in drug development process. Tox21 chemicals were tested for their effect on CYP enzyme activities by using P450-Glo (TM) screening systems (Promega Corporation, Madison, WI). These systems provide a luminescent method containing proluciferin substrates and are converted to luciferin products by CYP isozymes. The luciferin products formed are detected with a luciferin detection reagent, and the amount of light produced is proportional to CYP activity. P450-Glo (TM) CYP2C9 screening system (Catalog. No. V9790) was used to detect the compounds that interfere in CYP2C9 activity.
Tox21 Assay Protocol Summary: Two ul of enzyme-substrate mix was dispensed into medium binding white/solid 1536-well plates (Greiner Bio-One North America Inc., Monroe, NC) using a BioRaptr Flying Reagent Dispenser (FRD, Beckman Coulter, Brea, CA). […] The assay plates were incubated at room temperature for 10 min. Then 2 ul of NADPH regeneration solution was added to each well of the assay plates using an FRD and incubated at 37C for 1 h. The reaction was stopped by adding 4 ul of detection reagent using an FRD and after 20 min incubation at room temperature the luminescence signal was measured using a ViewLux plate reader (Perkin Elmer, Shelton, CT). Data were expressed as relative luminescence units.
% is scaled to controls: 0 for no effect and ±100 for the full control effect; potency is read from the fitted curve at half-maximal effect.

Sequence of Cytochrome P450 2C9 (Homo sapiens) (P11712 whole entry, looked up): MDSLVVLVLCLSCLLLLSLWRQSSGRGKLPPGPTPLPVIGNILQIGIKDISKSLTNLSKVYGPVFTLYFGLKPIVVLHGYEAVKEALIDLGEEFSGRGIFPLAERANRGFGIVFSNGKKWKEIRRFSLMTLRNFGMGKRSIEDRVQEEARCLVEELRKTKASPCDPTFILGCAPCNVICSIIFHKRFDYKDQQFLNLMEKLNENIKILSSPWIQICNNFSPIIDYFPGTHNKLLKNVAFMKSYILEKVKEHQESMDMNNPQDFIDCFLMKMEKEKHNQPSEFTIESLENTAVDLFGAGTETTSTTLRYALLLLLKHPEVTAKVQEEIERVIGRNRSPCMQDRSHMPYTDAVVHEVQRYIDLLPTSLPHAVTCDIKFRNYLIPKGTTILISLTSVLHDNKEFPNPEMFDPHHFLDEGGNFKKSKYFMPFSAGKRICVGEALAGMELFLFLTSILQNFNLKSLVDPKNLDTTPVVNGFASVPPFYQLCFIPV

SMILES	Potency	activity change, negative = inhibition
Cc1nccn1-c1ccc(Sc2cccc(C3(C(N)=O)CCOCC3)c2)cc1	5.64 µM (active)	–
O=C(N[C@@H](c1ccccc1)[C@@H]1CCCCN1)c1cccc(C(F)(F)F)c1Cl	63.3 µM (active)	–
C[C@@H]1C[C@H]2[C@@H]3CCC4=CC(=O)C=C[C@]4(C)[C@@]3(F)[C@@H](O)C[C@]2(C)[C@H]1C(=O)CO	15.5 µM (active)	–
CC(C)=CC=O	–	-6.05%
CC(=O)[C@H]1CC[C@H]2[C@@H]3C[C@H](C)C4=CC(=O)CC[C@]4(C)[C@H]3[C@@H](O)C[C@]12C	1.23 µM (active)	–
CC1(C)C(=O)N(Br)C(=O)N1Cl	63.3 µM (active)	–
CCC(C)(C)C1CCC(O)CC1 (stereo not given)	–	-15.2%
CC(C)C(OC(=O)c1ccccc1)C(C)(C)COC(=O)c1ccccc1 (stereo not given)	2 µM (active)	–
c1cnc2c(n1)CCCC2	–	-9.63%
CC(C)CCCC(=O)O	–	-8.21%
CC(C)(C)C(=O)O	–	-18.1%
CCCCOC(=O)CCS	63.3 µM (active)	–
Cc1cc(S(=O)(=O)O)ccc1N=Nc1c(O)ccc2ccccc12	31.7 µM (active)	–
CCCCCCCCCCCCCCC[C@H](O)[C@@H](N)CO	–	26.1% [at 53 µM]
CCC1(C)CC(=O)NC1=O (stereo not given)	–	-0.711% [at 53 µM]
Cc1cc2nc3ccc(=[N+](C)C)cc-3sc2cc1N	19.5 µM (active)	–
Cc1ccc(S)cc1	35.6 µM (active)	–
CC(C)C(=O)O	–	9.35%
CC(C)(C)CC(C)(C)c1ccc(OCCO)cc1	31.5 µM (active)	–
CCCCCC=CCC=CCCCCCCCC(=O)OCC	15.5 µM (active)	–

SMILES	Potency	activity change, negative = inhibition
CC(=O)[C@H]1CC[C@H]2[C@@H]3C=CC4=CC(=O)CC[C@@]4(C)[C@@H]3CC[C@]12C	38.9 µM (active)	–
CCN(Cc1cccc(S(=O)(=O)O)c1)c1ccc(C(=C2C=CC(=[N+](CC)Cc3cccc(S(=O)(=O)[O-])c3)C=C2)c2ccccc2)cc1	28 µM (active)	–
Cc1cnc(C)c(C)n1	–	-18.1%
COc1cc2c(cc1OC)-c1cc(=Nc3c(C)cc(C)cc3C)n(C)c(=O)n1CC2	1.1 µM (active)	–
OC/C(Br)=C(\Br)CO	–	-14%
O=C(NCCCN1CCOCC1)c1ccc(Cl)cc1	–	-3.96% [at 53 µM]
C/C(=N/NC(=O)c1ccncc1)C(=O)O	–	-11.7% [at 53 µM]
Cc1nc2ccccc2s1	–	-14%
COC(OC)(C(=O)c1ccccc1)c1ccccc1	20 µM (active)	–
CCCOC(=O)c1ccc(C(=O)OCCC)nc1	7.1 µM (active)	–
Nc1ccc(S(=O)(=O)O)cc1	–	-8.26%
CCOC(=O)C(C)Oc1ccc(Oc2nc3ccc(Cl)cc3o2)cc1 (stereo not given)	39.9 µM (active)	–
[O]=[Bi]	–	1.73% [at 10.5 µM]
Nc1ccc(C(=O)OCCCOC(=O)c2ccc(N)cc2)cc1	7.1 µM (active)	–
COCC(O)CO (stereo not given)	–	-0.281%
O=c1[nH]c2ccc(S(=O)CCN3CCC(Cc4ccc(F)cc4)CC3)cc2o1 (stereo not given)	–	40.8%
O=[N+]([O-])c1cccc(S(=O)(=O)NCCNS(=O)(=O)c2cccc([N+](=O)[O-])c2)c1	8.71 µM (active)	–
CC(C)(CCl)c1ccccc1	–	-0.915%
CN1CCN(c2c(F)cc3c(=O)c(C(=O)O)cn4c3c2OCN4C)CC1	–	9.24% [at 23.6 µM]
CN(C)CCOC1=Cc2ccccc2Sc2ccc(Cl)cc21	–	0.16% [at 53 µM]

Source: PubChem BioAssay (Tox21)
